The structures appear in SMILES notation.
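Further: compound given one day before doxycycline, which switches on I-SceI endonuclease expression to create double-strand breaks within the integrated reporter.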

This experiment concerns CLZ3 (HCA2 human fibroblast dual HR-NHEJ reporter). In words: HR repair efficiency (tdTomato+ cells) relative to control (log10 fold); higher = more homologous recombination. The settings on record: 5 µM; doxycycline 0.5 ug/mL.
`COc1cc(-c2coc3cc4c(c(OC)c3c2=O)OCO4)cc(OC)c1OC` [Irisflorentin]: the “HR repair efficiency (log10)” value was found to be 0.0727. To `C[C@@H]1O[C@@H](O[C@H]2[C@H](O[C@H]3CC[C@@]4(C)[C@@H](CC[C@]5(C)[C@@H]4CC=C4[C@@H]6CC(C)(C)CC[C@]6(C(=O)O[C@@H]6O[C@H](CO[C@@H]7O[C@H](CO)[C@@H](O)[C@H](O)[C@H]7O)[C@@H](O)[C@H](O)[C@H]6O)CC[C@]45C)[C@]3(C)CO)OC[C@H](O)[C@@H]2O)[C@H](O)[C@H](O[C@@H]2O[C@H](CO)[C@@H](O)[C@H](O)[C@H]2O)[C@H]1O` [Macranthoidin A] belongs 0.0324; to `C[C@@H]1O[C@@H](O[C@H]2[C@H](O[C@H]3CC[C@@]4(C)[C@@H](CC[C@]5(C)[C@@H]4CC=C4[C@@H]6CC(C)(C)CC[C@]6(C(=O)O)CC[C@]45C)[C@]3(C)CO)OC[C@H](O)[C@@H]2O)[C@H](O)[C@H](O)[C@H]1O` [α-Hederin], -0.192; to `COc1cc(/C=C/C(=O)CC(=O)/C=C/c2ccc(O)c(OC)c2)ccc1O` [Curcumin], -0.113. With `COc1ccc(-c2cc(=O)c3c(O)c(OC)c(O)c(OC)c3o2)cc1` [Nevadensin], the “HR repair efficiency (log10)” value turned out to be 0.0179. To `CC(C)=CC/C=C(\C)[C@H]1CC[C@]2(C)[C@@H]1[C@H](O)C[C@@H]1[C@@]3(C)CC[C@H](O[C@@H]4O[C@H](CO)[C@@H](O)[C@H](O)[C@H]4O[C@@H]4O[C@H](CO)[C@@H](O)[C@H](O)[C@H]4O)C(C)(C)[C@@H]3CC[C@]12C` [Ginsenoside Rg5] belongs 0.0507.

The values above are taken from the supplement of paper PMC7380943.
